Screening data (PubChem)
This is a sample that favours compounds with a hit; in the whole collection about 7.4% have one here.
NPC1 promoter act = NPC1 promoter activation | Huh7 NPC1 promoter luciferase reporter, 24 h | Potency, µM (top dose mostly 9.22 µM), inactives show at the top dose activation, hits mostly activators | actives 2.4% (n = 320,000) | AID 485313; further: % of control where 0% means no effect; nearly all actives have a fitted effect of over 60% in size
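NPC1 promoter–luciferase Huh7 cells; 24 h compound; luminescence.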
SMN2 splice up = SMN2 splice variant enhancement; actives 2.8% (n = 210,000); AID 1458; Potency, µM (highest dose often 46.1 µM), for the others: top-dose activity change, positive = activation, actives largely listed as activators; HEK293 SMN2-luciferase splicing reporter, luminescence, 30-36 h; further: % of control where 0% means no effect; nearly all actives have a fitted effect of over 55% in size
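HEK293 cells carry an SMN2 minigene-luciferase reporter in which exon 7 inclusion puts luciferase in frame. Cells were seeded at 2000 cells/well, attached for 10-12 hours, then exposed to compounds for 30-36 hours at 37C before ONE-Glo luminescence.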
Rab9 promoter act = activators of Rab9 promoter; AID 485297; actives 2.8% (n = 320,000); Huh7 Rab9 promoter-luciferase reporter, luminescence, 24 h; Potency, µM (doses to about 9.22 µM), for inactives: at the highest dose activation, negative = inhibition, actives largely listed as activators; further: % of control where 0% means no effect; nearly all actives have a fitted effect of over 60% in size
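Luminescence from Amplite-detected luciferase (10 minutes, ambient) reports Rab9 promoter activation. Before that, stable Rab9-luciferase Huh7 cells (1500/well, reduced-serum OP-MEM I plus 10% FBS) were exposed to compound for 24 hours at 37C.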
FLuc counter = firefly luciferase modulation, counter-screen for miR-21 project; P08659; purified FLuc, Km substrates, luminescence inhibition; Potency, µM (highest dose often 57.5 µM), for inactives: at the top dose activity change, negative = inhibition, hits mostly inhibitors; actives 6.9% (n = 360,000);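 further: plate controls were vehicle for no effect and reference inhibitor for full effect; nearly all actives have a fitted effect of over 55% in size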
Target sequence (P08659 whole entry, looked up): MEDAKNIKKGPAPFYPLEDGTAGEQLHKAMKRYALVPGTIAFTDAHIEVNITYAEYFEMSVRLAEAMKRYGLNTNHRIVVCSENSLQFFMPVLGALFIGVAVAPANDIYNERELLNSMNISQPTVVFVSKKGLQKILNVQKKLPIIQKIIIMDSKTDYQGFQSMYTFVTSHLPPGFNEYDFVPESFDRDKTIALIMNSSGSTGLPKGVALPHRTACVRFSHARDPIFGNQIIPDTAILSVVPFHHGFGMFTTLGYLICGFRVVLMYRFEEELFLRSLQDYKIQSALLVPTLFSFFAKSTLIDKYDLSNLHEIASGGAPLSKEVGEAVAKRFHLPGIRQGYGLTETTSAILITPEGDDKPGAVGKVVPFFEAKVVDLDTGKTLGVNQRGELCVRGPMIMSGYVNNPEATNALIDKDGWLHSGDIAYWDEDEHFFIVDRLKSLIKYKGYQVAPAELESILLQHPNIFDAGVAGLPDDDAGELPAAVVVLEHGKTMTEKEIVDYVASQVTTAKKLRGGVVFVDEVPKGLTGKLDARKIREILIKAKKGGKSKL
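Biochemical qHTS of compounds, final roughly 60 µM downward over six points, against 10 nM purified firefly luciferase using Km concentrations of substrates (10 uM D-luciferin, 10 uM ATP) in Tris acetate pH 7.5 buffer; luminescence output.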
ELG1 genotox = genotoxicity induction in ELG1-luciferase HEK293T cells; HEK293T ELG1-luciferase reporter, luminescence, 16 h; Potency, µM (highest dose often 46 µM), without a hit: at the highest dose activity change, positive = activation, hits mostly activators; actives 1.3% (n = 330,000); AID 504466; further: % of control where 0% means no effect; nearly all actives have a fitted effect of over 60% in size
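Luminescence read-out: rising ELG1-luciferase signal, reflecting elevated ELG1 protein under genetic stress, flags genotoxic compounds. Cells were treated for 16 hr at 37 °C before ONE-Glo detection.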
Starred values were filed as active, the others as inactive; [ ] = dose if it differs, or a comment. The call rests on the fitted dose curve; in most records, active means well fitted curve in the direction sought with a large enough effect; inconclusive means small, poorly fitted or top-dose-only effect, or another doubt; inactive means no such curve, though single readings can be large; an effect the other way counts as inactive or inconclusive. Potency means the concentration at half of the fitted maximal effect.

For S=C(Nc1ccccc1)Nc1nccs1 the results were NPC1 promoter act 2.51µM*, SMN2 splice up inconclusive, Rab9 promoter act inconclusive, FLuc counter 15.1µM* and ELG1 genotox 7.9%.
Cc1cc(O)ccc1Nc1nc(-c2cccs2)cs1 was read as NPC1 promoter act inconclusive, SMN2 splice up inconclusive, Rab9 promoter act inconclusive, FLuc counter 0.536µM* and ELG1 genotox 3.26µM*.
For Cc1ccc(/C=C(\C#N)C(=O)Nc2cccc(Cl)c2)o1 the results were SMN2 splice up inconclusive and FLuc counter -13.7%.
Screening CCOc1ccc(/C=N/NC(=O)c2[nH]c3ccc(C)cc3c2C)cc1 returned NPC1 promoter act -2.6%, Rab9 promoter act 3.9%, FLuc counter 10.7µM* and ELG1 genotox -2.3%.
For CSc1ccc(CNc2ccccn2)cc1 the results were NPC1 promoter act inconclusive, SMN2 splice up 12.1%, Rab9 promoter act inconclusive, FLuc counter 15.1µM* and ELG1 genotox inconclusive.
For Cc1ccc(NC(=O)c2cc(-c3ccc(C)o3)nc3ccccc23)cc1 the results were NPC1 promoter act 0.7%, SMN2 splice up 10.4%, Rab9 promoter act 8.7%, FLuc counter inconclusive and ELG1 genotox 5.0%.
`O=C(Nc1ccc2oc(-c3ccccc3F)nc2c1)c1ccc2c(c1)OCCO2` gave NPC1 promoter act 14.1%, SMN2 splice up -39.1%, Rab9 promoter act 20.9%, FLuc counter 6.75µM* and ELG1 genotox -15.7%.
Screening Cc1ccc(C(=O)O)c(C(=O)Nc2nc(C)cs2)c1 returned NPC1 promoter act -0.1%, SMN2 splice up -7.6%, Rab9 promoter act -1.4%, FLuc counter -1.3% and ELG1 genotox 1.0%.
For Cc1ccc(-c2nc(NCc3ccco3)n(C(=O)c3ccco3)n2)cc1 the results were NPC1 promoter act inconclusive, Rab9 promoter act 3.55µM*, FLuc counter 3.1% and ELG1 genotox inconclusive.
`COc1cccc2oc3cc(C#Cc4ccccn4)ccc3c(=O)c12` gave NPC1 promoter act 2.51µM*, Rab9 promoter act 3.16µM*, FLuc counter 4.78µM* and ELG1 genotox 18.7%.
For O=C(CSc1ccc([N+](=O)[O-])cn1)Nc1ccc2c(c1)OCCO2 the results were NPC1 promoter act -0.3%, SMN2 splice up -5.7%, Rab9 promoter act 0.2%, FLuc counter inconclusive and ELG1 genotox 3.1%.
For Cc1ccc(S(=O)(=O)Oc2ccc(/C=C3/C(=N)N4C(=NC3=O)SN=C4S(C)(=O)=O)cc2)cc1 the results were NPC1 promoter act 0.4%, Rab9 promoter act 5.4%, FLuc counter -8.0% and ELG1 genotox 8.3%.
`CCN(CC(=O)Nc1ccc(NC(C)=O)cc1)C(=O)c1ccc2c(c1)S(=O)(=O)N=C1CCCCCN12` gave NPC1 promoter act 0.4%, Rab9 promoter act -1.4%, FLuc counter 10.7µM* and ELG1 genotox -9.7%.
Screening O=C(O)c1ccc2c(c1)C(=O)N([C@H](Cc1c3ccccc3cc3ccccc13)C(=O)O)C2=O returned NPC1 promoter act -6.9%, Rab9 promoter act -3.1% and FLuc counter 0.2%.
For O=C(O)/C=C/c1ccccc1[N+](=O)[O-] the results were NPC1 promoter act -3.8%, Rab9 promoter act 1.7%, FLuc counter 3.1% and ELG1 genotox -2.1%.
Screening CCCn1c(O)c(C=Nc2ccccc2)sc1=S returned NPC1 promoter act 13.5%, Rab9 promoter act inconclusive, FLuc counter 21.3µM* and ELG1 genotox inconclusive.
COc1ccc(C)cc1NC(=O)c1nn(-c2ccccc2)cc1OC was read as NPC1 promoter act -13.4%, Rab9 promoter act -5.5%, FLuc counter inconclusive and ELG1 genotox -16.5%.
Screening COc1ccc(NC(=O)c2coc3ccccc23)cc1OC returned NPC1 promoter act inconclusive, SMN2 splice up 20.2%, Rab9 promoter act inconclusive, FLuc counter 13.5µM* and ELG1 genotox inconclusive.
For COc1cccc(-c2csc(N3CCC(C(N)=O)CC3)n2)c1 the results were FLuc counter 16.9µM*.
For Cc1ccc(N=C2CCCN2Cc2ccccc2)c(C#N)c1 the results were NPC1 promoter act 3.4%, SMN2 splice up -2.9%, Rab9 promoter act 13.0%, FLuc counter 23.9µM* and ELG1 genotox -1.4%.
Screening CCOC(=O)C1CCN(S(=O)(=O)C(F)(F)c2nc3ccccc3s2)CC1 returned NPC1 promoter act 12.1%, SMN2 splice up -4.8%, Rab9 promoter act 25.0%, FLuc counter 26.9µM* and ELG1 genotox 1.1%.
For COc1ccccc1N1CCN(c2ncnc3c2c(-c2ccccc2)cn3-c2cccc(C)c2)CC1 the results were FLuc counter 0.9%.
Screening COc1cccc(NC(=O)Nn2cnnc2)c1 returned NPC1 promoter act -1.6%, Rab9 promoter act -0.3%, FLuc counter 1.8% and ELG1 genotox 0.7%.
`CC(O)C#C[Si](C)(C)c1ccccc1` (stereo not drawn) gave SMN2 splice up 7.2%.
Screening Cc1ccc2oc(-c3ccc(NC(=O)c4ccc5c(c4)OCO5)cc3)nc2c1 returned NPC1 promoter act 2.4%, SMN2 splice up -10.3%, Rab9 promoter act 13.7%, FLuc counter inconclusive and ELG1 genotox 13.0%.
For O=C(O)COc1ccc(/C=C/C(=O)c2ccc3ccccc3c2)cc1 the results were NPC1 promoter act 3.4%, Rab9 promoter act 13.8%, FLuc counter 0.953µM* and ELG1 genotox 8.2%.
For CCCCOc1ccccc1Cn1c(=O)sc2ccccc21 the results were SMN2 splice up -20.2% and FLuc counter -15.5%.
`CCc1ccc(NC(=O)c2sc(-n3nc(C)c(CCC(C)C)c3C)nc2C)cc1` gave FLuc counter 3.0%.
For CC(C)Oc1ccc(CNC(=O)CCCN2C(=O)c3cccnc3Oc3ccc(Cl)cc32)cc1 the results were FLuc counter -0.1%.
Cc1nc(NC(=O)c2ccc(OCC(C)C)cc2)sc1Cc1ccc2c(c1)OCO2 was read as NPC1 promoter act 18.1%, SMN2 splice up -20.5%, Rab9 promoter act inconclusive, FLuc counter 21.3µM* and ELG1 genotox -2.6%.
NC(=O)c1ccccc1N/C=C/C(=O)c1ccc(Cl)cc1Cl was read as NPC1 promoter act 0.794µM*, SMN2 splice up 1µM*, Rab9 promoter act 0.501µM*, FLuc counter 0.19µM* and ELG1 genotox inconclusive.
`COc1ccc(NC(=O)Nc2nnc(C(C)C)s2)cc1` gave NPC1 promoter act 3.55µM*, SMN2 splice up 26.2%, Rab9 promoter act inconclusive, FLuc counter 21.3µM* and ELG1 genotox inconclusive.
For CCOc1ccc(OCC)c(-c2c(=O)n(OCc3ccc(C(C)(C)C)cc3)c3ccccc3[n+]2[O-])c1 the results were NPC1 promoter act -5.0%, SMN2 splice up -5.7%, Rab9 promoter act -1.2%, FLuc counter 8.49µM* and ELG1 genotox -5.9%.
Cn1c(-c2ccncc2)nc2ccccc21 was read as NPC1 promoter act 0.0%, Rab9 promoter act 0.0%, FLuc counter 6.0% and ELG1 genotox 7.3%.
